From PubChem BioAssay (NCATS)
Records with an inconclusive call do not appear. The list shows a part of the results. The source made the active and inactive calls. Unless noted, calls follow the shape of the dose curve; as a rule, active = well fitted curve in the direction sought with a large enough effect; inconclusive = small, poorly fitted or top-dose-only effect, or another doubt; inactive = no such curve, though single readings can be large; an effect the other way counts as inactive or inconclusive.

Tested on: not listed separately
Test: qHTS assay for small molecule agonists of retinoid X receptor alpha signaling (AID 588544; calls by dose curve;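 as to activation: 0% = DMSO basal wells and 100% = reference agonist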)
Conditions: HEK293T RXRa-UAS-bla, beta-lactamase reporter, 18 h; 530 nm emission

| SMILES | max response |
| --- | --- |
| N#CC(Br)(Br)C(N)=O | 6.67% |
| CC1(C)CCC(Cc2ccc(Cl)cc2)C1(O)Cn1cncn1 (centres undefined) | 16.6% |
| CC(C)NC(=O)N1CC(=O)N(c2cc(Cl)cc(Cl)c2)C1=O | 21.2% |
| [CH3][Sn]([CH3])([Cl])[Cl] | -7.56% |

Molecular target: Retinoic acid receptor RXR-alpha (Homo sapiens) (UniProt P19793)
Test: as above
Conditions: HEK293T RXRa-UAS-bla, beta-lactamase reporter, 18 h; series mostly up to 76.7 µM; activation: at the top concentration

Retinoic acid receptor RXR-alpha (Homo sapiens), sequence (P19793 whole entry, looked up): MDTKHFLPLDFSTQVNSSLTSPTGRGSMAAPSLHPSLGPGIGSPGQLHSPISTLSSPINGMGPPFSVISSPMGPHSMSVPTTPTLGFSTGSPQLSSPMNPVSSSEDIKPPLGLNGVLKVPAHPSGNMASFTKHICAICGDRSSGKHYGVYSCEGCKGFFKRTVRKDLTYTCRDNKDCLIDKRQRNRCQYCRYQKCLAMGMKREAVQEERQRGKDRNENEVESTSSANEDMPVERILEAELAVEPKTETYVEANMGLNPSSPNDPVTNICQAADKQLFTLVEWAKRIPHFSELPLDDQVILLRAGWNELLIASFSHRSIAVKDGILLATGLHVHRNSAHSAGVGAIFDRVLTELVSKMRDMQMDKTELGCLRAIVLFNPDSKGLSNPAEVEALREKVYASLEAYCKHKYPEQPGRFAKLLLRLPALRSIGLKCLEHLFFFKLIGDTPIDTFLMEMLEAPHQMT

| SMILES | activation |
| --- | --- |
| N#CC(Br)(Br)C(N)=O | -26.6% (inactive) |
| CC1(C)CCC(Cc2ccc(Cl)cc2)C1(O)Cn1cncn1 (centres undefined) | -27% (inactive) |
| CC(C)NC(=O)N1CC(=O)N(c2cc(Cl)cc(Cl)c2)C1=O | -20.2% (inactive) |
| [CH3][Sn]([CH3])([Cl])[Cl] | 11% (inactive) |

Molecular target: Thyroid hormone receptor beta (Homo sapiens) (UniProt P10828)
Test: qHTS assay for small molecule agonists of thyroid hormone receptor beta signaling (AID 588545; calls by dose curve;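 also: 0% = DMSO only and 100% = 10 nM T3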)
Conditions: TR-UAS-bla GripTite HEK 293, beta-lactamase ratio, agonist mode, 18 h; series mostly up to 76.7 µM; activation: at the top concentration
Outline: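 Beta-lactamase reporter activity under TR response element control is measured in HEK 293 cells after 18 hrs compound exposure. Signal is ratiometric CCF4 fluorescence, 460/530 nm.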

Thyroid hormone receptor beta (Homo sapiens), sequence (P10828 whole entry, looked up): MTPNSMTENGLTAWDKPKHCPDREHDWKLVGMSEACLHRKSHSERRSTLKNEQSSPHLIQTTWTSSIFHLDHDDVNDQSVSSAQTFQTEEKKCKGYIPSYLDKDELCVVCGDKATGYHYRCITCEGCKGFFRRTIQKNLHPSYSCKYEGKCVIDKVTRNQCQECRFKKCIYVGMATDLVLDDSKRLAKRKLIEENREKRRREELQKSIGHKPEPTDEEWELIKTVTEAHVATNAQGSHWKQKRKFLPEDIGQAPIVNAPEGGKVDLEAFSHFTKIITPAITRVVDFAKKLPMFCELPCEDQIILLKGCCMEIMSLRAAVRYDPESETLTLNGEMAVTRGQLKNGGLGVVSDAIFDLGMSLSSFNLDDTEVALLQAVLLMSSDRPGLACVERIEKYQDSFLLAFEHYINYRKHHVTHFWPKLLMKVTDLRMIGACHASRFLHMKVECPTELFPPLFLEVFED

| SMILES | activation |
| --- | --- |
| CON=C(C(=O)OC)c1ccccc1CO/N=C(\C)c1cccc(C(F)(F)F)c1 | -9.16% (inactive) |
| CC1(C)CCC(Cc2ccc(Cl)cc2)C1(O)Cn1cncn1 (centres undefined) | -6.06% (inactive) |
| CC(C)NC(=O)N1CC(=O)N(c2cc(Cl)cc(Cl)c2)C1=O | 6.29% (inactive) |
| CCOCn1c(-c2ccc(Cl)cc2)c(C#N)c(Br)c1C(F)(F)F | 2.18% (inactive) |

Tested on: not listed separately
Test: qHTS assay for small molecule antagonists of retinoid X receptor alpha signaling (AID 588546; active = well fitted inhibition curve with a large enough effect in the signal ratio, with a control signal flat, not every such curve was filed as active; the % refers to the signal ratio; also: potency is read from the fitted curve at half-maximal effect;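 as to max response: cells stimulated with 9-cis-retinoic acid as agonist; % is scaled to controls: 0 for no effect and ±100 for the full control effect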)
Conditions: HEK293T RXRa-UAS-bla, beta-lactamase ratio, antagonist mode; measured here: W530 green channel, cytotoxicity proxy
Outline: (§1)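 Beta-lactamase reporter inhibition, read as CCF4 fluorescence ratio (ex 405, em 460/530 nm) after 2 h at RT. HEK293T UAS-bla cells, 2500/well, were stimulated with 9-cis-RA at 500 or 100 nM final alongside test compound for 18 h at 37 C.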

| SMILES | max response |
| --- | --- |
| CC1(C)CCC(Cc2ccc(Cl)cc2)C1(O)Cn1cncn1 (centres undefined) | -14.2% |
| CC(C)NC(=O)N1CC(=O)N(c2cc(Cl)cc(Cl)c2)C1=O | 11.6% |
| CCOCn1c(-c2ccc(Cl)cc2)c(C#N)c(Br)c1C(F)(F)F | 0.12% |
| [CH3][Sn]([CH3])([Cl])[Cl] | -2.31% |

Molecular target: Retinoic acid receptor RXR-alpha (Homo sapiens) (UniProt P19793)
Test: as above
Conditions: HEK293T RXRa-UAS-bla, beta-lactamase ratio, antagonist mode
Outline: as §1

| SMILES | max response | Potency |
| --- | --- | --- |
| CC1(C)CCC(Cc2ccc(Cl)cc2)C1(O)Cn1cncn1 (centres undefined) | -14.3% (inactive) | – |
| CC(C)NC(=O)N1CC(=O)N(c2cc(Cl)cc(Cl)c2)C1=O | -6.64% (inactive) | – |
| CCOCn1c(-c2ccc(Cl)cc2)c(C#N)c(Br)c1C(F)(F)F | – | 2.24 µM (active) |
| [CH3][Sn]([CH3])([Cl])[Cl] | -24.3% (inactive) | – |

Molecular target: Voltage-gated inwardly rectifying potassium channel KCNH2 (Homo sapiens) (UniProt Q12809)
Test: qHTS Assay for Small Molecule Inhibitors of the Human hERG Channel Activity (AID 588834);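 also: lower thallium flux fluorescence means stronger hERG block; nearly all actives have a fitted effect of over 50% in size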; also: potency is read from the fitted curve at half-maximal effect; as to activity change, negative = inhibition: top concentration of the series differs between compounds; % is scaled to controls: 0 for no effect and ±100 for the full control effect
Conditions: U2OS BacMam hERG, FluxOR thallium flux fluorescence; series mostly up to 92.2 µM; activity change, negative = inhibition: at the top concentration
Outline: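 Thallium-flux (FluxOR) read-out on FDSS: fluorescence read 10 s before and 2 min after stimulation buffer. hERG-BacMam-transduced U2OS cells, compound exposure about 10 min. AC50 by standard Hill equation.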

Voltage-gated inwardly rectifying potassium channel KCNH2 (Homo sapiens), sequence (Q12809 whole entry, looked up): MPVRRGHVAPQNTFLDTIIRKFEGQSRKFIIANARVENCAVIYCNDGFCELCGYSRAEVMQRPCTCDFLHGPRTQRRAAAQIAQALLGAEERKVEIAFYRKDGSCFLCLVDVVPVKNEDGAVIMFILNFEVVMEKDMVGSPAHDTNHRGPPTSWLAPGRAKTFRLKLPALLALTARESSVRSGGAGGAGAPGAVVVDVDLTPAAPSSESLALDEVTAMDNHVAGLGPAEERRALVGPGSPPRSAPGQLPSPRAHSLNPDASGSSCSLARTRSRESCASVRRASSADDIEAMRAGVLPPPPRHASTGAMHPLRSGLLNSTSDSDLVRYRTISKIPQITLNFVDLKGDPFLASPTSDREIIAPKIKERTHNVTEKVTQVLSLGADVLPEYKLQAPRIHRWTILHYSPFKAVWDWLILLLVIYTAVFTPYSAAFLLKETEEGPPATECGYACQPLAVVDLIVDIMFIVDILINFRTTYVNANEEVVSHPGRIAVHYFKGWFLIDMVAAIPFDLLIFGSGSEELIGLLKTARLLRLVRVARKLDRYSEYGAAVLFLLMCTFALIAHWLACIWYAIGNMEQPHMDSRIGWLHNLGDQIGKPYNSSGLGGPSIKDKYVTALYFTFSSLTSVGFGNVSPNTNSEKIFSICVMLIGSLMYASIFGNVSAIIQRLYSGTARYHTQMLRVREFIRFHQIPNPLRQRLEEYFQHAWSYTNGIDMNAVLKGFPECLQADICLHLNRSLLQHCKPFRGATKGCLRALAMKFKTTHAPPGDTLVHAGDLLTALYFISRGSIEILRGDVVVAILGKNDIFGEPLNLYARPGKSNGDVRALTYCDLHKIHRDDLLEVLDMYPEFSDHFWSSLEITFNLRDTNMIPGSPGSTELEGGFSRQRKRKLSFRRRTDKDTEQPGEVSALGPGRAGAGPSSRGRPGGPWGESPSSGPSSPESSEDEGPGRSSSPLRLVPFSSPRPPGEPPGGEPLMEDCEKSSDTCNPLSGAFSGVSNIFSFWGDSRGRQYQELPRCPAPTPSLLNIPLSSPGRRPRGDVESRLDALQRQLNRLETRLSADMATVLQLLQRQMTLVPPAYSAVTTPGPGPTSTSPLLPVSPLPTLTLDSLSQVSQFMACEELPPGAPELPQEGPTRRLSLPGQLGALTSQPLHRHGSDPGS

| SMILES | Potency | activity change, negative = inhibition |
| --- | --- | --- |
| c1ccc2c(c1)Oc1ccccc1S2 | 28.2 µM (active) | – |
| [O-][N+](=Nc1ccccc1)c1ccccc1 | – | 1.57% [at 46.1 µM] (inactive) |
| NCCN | – | 0.146% [at 46.1 µM] (inactive) |

Molecular target: Vitamin D3 receptor (Homo sapiens) (UniProt P11473)
Test: qHTS for Inhibitors of the vitamin D receptor (VDR): Hit Validation in Primary Screen (AID 602199); also: potency is read from the fitted curve at half-maximal effect
Conditions: VDR-coactivator inhibition assay, qHTS confirmation
Outline: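 Fluorescence polarization assay of VDR binding to Alexa 647-labelled SRC2-3 coactivator peptide: 800nM VDR with 5uM LG19078 agonist, compounds, 2 h at room temperature, read Ex 620 nm/Em 688 nm.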

Vitamin D3 receptor (Homo sapiens), sequence (P11473 whole entry, looked up): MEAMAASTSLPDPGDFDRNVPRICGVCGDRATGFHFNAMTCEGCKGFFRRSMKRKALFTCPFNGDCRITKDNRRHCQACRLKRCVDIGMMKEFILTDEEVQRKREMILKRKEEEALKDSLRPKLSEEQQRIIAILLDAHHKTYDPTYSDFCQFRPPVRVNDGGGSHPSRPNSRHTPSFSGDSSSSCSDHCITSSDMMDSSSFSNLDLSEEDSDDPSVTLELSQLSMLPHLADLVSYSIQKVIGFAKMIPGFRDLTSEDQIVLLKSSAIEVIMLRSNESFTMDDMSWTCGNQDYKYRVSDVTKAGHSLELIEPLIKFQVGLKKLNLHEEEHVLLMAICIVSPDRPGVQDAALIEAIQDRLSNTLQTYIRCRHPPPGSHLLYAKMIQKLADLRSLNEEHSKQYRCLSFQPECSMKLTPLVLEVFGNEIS

| SMILES | Potency |
| --- | --- |
| O=C(O)CCn1cc(C=C2C(=O)NC(=S)NC2=O)c(-c2cccc(Br)c2)n1 | 6.7 µM (active) |
| Cc1ccnc(-n2c(C)cc(/C=C3\C(=O)NC(=S)N(C)C3=O)c2C)c1 | 29.9 µM (active) |
| O=C1NC(=O)N(c2ccccc2)C(=O)/C1=C/c1ccc([N+](=O)[O-])s1 | 26.7 µM (active) |

Tested on: not listed separately
Test: qHTS for Inhibitors of the vitamin D receptor (VDR): Hit Validation using a Texas Red Assay (AID 602201); also: potency is read from the fitted curve at half-maximal effect; as to activity, negative = inhibition: % is scaled to controls: 0 for no effect and ±100 for the full control effect
Conditions: VDR coregulator binding, Texas Red fluorescence polarization; series mostly up to 57.1 µM; activity, negative = inhibition: at the top concentration
Outline: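 Fluorescence polarization (Ex 595/Em 615 nm) of Texas Red (7 nM) with 1.5 uM VDR-LBD and LG19078 (final concentrations). Compounds were incubated for 2 hours at room temperature.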

| SMILES | activity, negative = inhibition | Potency |
| --- | --- | --- |
| O=C(O)CCn1cc(C=C2C(=O)NC(=S)NC2=O)c(-c2cccc(Br)c2)n1 | -5.32% (inactive) | – |
| COc1cccc(C2CC3C(=O)C=CC2N3Cc2ccccc2)c1 (centres undefined) | – | 28.2 µM (active) |
| CC(C)n1c(O)c(C2c3cc(Cl)ccc3Oc3[nH]c(=O)n(C(C)C)c(=O)c32)c(=O)[nH]c1=O (centres undefined) | -8.67% (inactive) | – |
| Cc1ccccc1N1C(=O)NC(=O)/C(=C\c2cnn(-c3ccccc3)c2)C1=O | -12.5% (inactive) | – |
| CN1CCC(O)(c2cccs2)C(C(=O)c2cccs2)C1 (centres undefined) | – | 28.2 µM (active) |
| Cc1nn(Cc2ccccc2)c(C)c1C=C1C(=O)NC(=S)NC1=O | -17.6% (inactive) | – |
| O=C1NC(=O)C(=Cc2ccc(-c3ccc(S(=O)(=O)N4CCOCC4)cc3)o2)C(=O)N1 | -19.4% (inactive) | – |
| Cc1ccc(N2C(=O)NC(=O)/C(=C\c3cnc(-c4ccccc4)nc3)C2=O)cc1 | -9.62% (inactive) | – |
| O=C(O)CCn1cc(C=C2C(=O)NC(=S)NC2=O)c(-c2cccc(Cl)c2)n1 | -4.91% (inactive) | – |
| COC(=O)COc1ccc(/C=C2\C(=O)NC(=S)N(c3ccc(C)cc3)C2=O)cc1OC | -4.72% (inactive) | – |
| O=c1oc2ccccc2c(O)c1[C@H]1c2ccc(O)cc2Oc2c1c(=O)oc1ccccc21 | 33.6% (inactive) | – |
| O=C1NC(=O)N(c2ccccc2)C(=O)/C1=C/c1ccc([N+](=O)[O-])s1 | -18.8% (inactive) | – |
| CN1C2CCC1/C(=C/c1ccccn1)C(=O)/C2=C\c1ccccn1 | -13.1% (inactive) | – |
| O=C1NC(=O)C(=Cc2ccc(-c3cc(Cl)ccc3[N+](=O)[O-])o2)C(=O)N1 | 5.28% (inactive) | – |

Molecular target: Vitamin D3 receptor (Homo sapiens) (UniProt P11473)
Test: qHTS for Inhibitors of the vitamin D receptor (VDR): Hit Validation using a Beta-Lactamase Assay (AID 602202); also: % is scaled to controls: 0 for no effect and ±100 for the full control effect
Conditions: VDR beta-lactamase reporter cells, FRET ratio; series mostly up to 46.1 µM; activity change, negative = inhibition: at the top concentration
Outline: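 Stably transfected HEK293 cells express a VDR–GAL4 DNA-binding-domain fusion driving a UAS beta-lactamase reporter, stimulated by agonist LG190178. Compounds were added 4 h after plating and incubated 18 h. A FRET beta-lactam substrate was then added for 2 h and cleaved substrate emission read at 447 nm.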

| SMILES | activity change, negative = inhibition |
| --- | --- |
| O=C(O)CCn1cc(C=C2C(=O)NC(=S)NC2=O)c(-c2cccc(Br)c2)n1 | -2.37% (inactive) |
| Cc1ccnc(-n2c(C)cc(/C=C3\C(=O)NC(=S)N(C)C3=O)c2C)c1 | 26.5% (inactive) |
| O=C1NC(=O)N(c2ccccc2)C(=O)/C1=C/c1ccc([N+](=O)[O-])s1 | 11.1% (inactive) |

Tested on: not listed separately
Test: qHTS assay for small molecule agonists of the antioxidant response element (ARE) signaling pathway (AID 651741; active = well fitted activation curve with a large enough effect in the signal ratio; the % refers to the signal ratio; also: potency is read from the fitted curve at half-maximal effect)
Conditions: HepG2 ARE-bla reporter, beta-lactamase FRET ratio, 16 h; series mostly up to 96 µM; activation: at the top concentration
Outline: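 Reporter: beta-lactamase under ARE, stably in HepG2. Exposure: 16 h, 37 C, compounds delivered in DMSO by pin tool after 5 h cell preincubation. Readout: FRET substrate fluorescence after 2 h at RT.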

| SMILES | Potency |
| --- | --- |
| CON=C(C(=O)OC)c1ccccc1CO/N=C(\C)c1cccc(C(F)(F)F)c1 | 8.63 µM (active) |
| [O-][N+](=Nc1ccccc1)c1ccccc1 | 37.6 µM (active) |
| Oc1cc(Cl)cc(Cl)c1Cl | 66.8 µM (active) |
| ClC1=C(Cl)[C@]2(Cl)[C@H]3[C@H]([C@@H]4C=C[C@H]3C4)[C@]1(Cl)C2(Cl)Cl | 61.1 µM (active) |
| COS(C)(=O)=O | 42.2 µM (active) |
| CO | 42.2 µM (active) |
| C=CCCC | 66.8 µM (active) |

Tested on: not listed separately
Test: qHTS assay for small molecule activators of the p53 signaling pathway (AID 651743; active = well fitted activation curve with a large enough effect in the signal ratio, not every such curve was filed as active; the % refers to the signal ratio; also: potency is read from the fitted curve at half-maximal effect; as to activation: % of control where 0% means no effect)
Conditions: HCT-116 p53RE-bla, beta-lactamase FRET ratio, 16 h; activation: stronger effect = higher value
Outline: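 Agonist-mode quantitative HTS in HCT-116 cells carrying a p53-response-element beta-lactamase reporter; 16 h compound treatment at 37 C, then FRET substrate loading for 2 h at room temperature and fluorescence read.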

| SMILES | activation | Potency |
| --- | --- | --- |
| CCOP(=O)(OCC)Oc1nc(Cl)c(Cl)cc1Cl | -7.33% (inactive) | – |
| CON=C(C(=O)OC)c1ccccc1CO/N=C(\C)c1cccc(C(F)(F)F)c1 | – | 5.01 µM (active) |
| ClC1=C(Cl)[C@]2(Cl)[C@H]3[C@H]([C@@H]4C=C[C@H]3C4)[C@]1(Cl)C2(Cl)Cl | -0.297% (inactive) | – |
| CC(C)NC(=O)N1CC(=O)N(c2cc(Cl)cc(Cl)c2)C1=O | -1.23% (inactive) | – |
